PubChem BioAssay (Tox21)
Records with an inconclusive call do not appear. Calls of active or inactive are those of the source. Unless noted, calls come from the whole dose curve; as a rule, active = well fitted curve in the direction sought with a large enough effect in the repeat runs; inconclusive = weak or mixed curves; inactive = no such curve, though single readings can be large; an effect the other way counts as inactive or inconclusive.

Columns and labels:
[1] = qHTS RealTime-Glo MT Cell Viability Assay in HEK293 cells - 24 hour (AID 1224886); note: top concentration of the series differs between compounds; nearly all actives have a fitted effect of over 50% in size
Procedure, shortened: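 HEK293 cells were seeded at 600 cells/well together with NanoLuc luciferase and cell-permeant prosubstrate, preincubated 5 h at 37 C/5% CO2, then given compound in DMSO by pintool. Luminescence from viable-cell prosubstrate reduction was read repeatedly over 40 h.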

[2] = qHTS RealTime-Glo MT Cell Viability Assay in HEK293 cells - 8 hour (AID 1224887); note: top concentration of the series differs between compounds; nearly all actives have a fitted effect of over 50% in size
Procedure, shortened: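 HEK293 cells mixed with RealTime-Glo reagents (NanoLuc plus cell-permeant prosubstrate) at 600 cells/well, preincubated 5 h at 37 C/5% CO2, then given 23 nL compound in DMSO. Nonlytic luminescence from viable cells was read at 0, 8, 16, 24, 32 and 40 h.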

[3] = A CellTox Green Cytotoxicity Assay to monitor cytotoxicity in HEK293 cells - 16 hour (AID 1224888); note: nearly all actives have a fitted effect of over 35% in size
Procedure, shortened: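 HEK293 cells premixed with CellTox Green dye were seeded at 600 cells/well and left 5 h at 37 C/5% CO2 before pin transfer of 23 nL compound in DMSO. Fluorescence from dye bound to dead-cell DNA was read during 40 h treatment.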

[4] = qHTS RealTime-Glo MT Cell Viability Assay in HepG2 cells - 0 hour (AID 1224889); note: nearly all actives have a fitted effect of over 50% in size
Procedure, shortened: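 HepG2 cells were seeded at 600 cells/well together with NanoLuc luciferase and a cell-permeant prosubstrate, preincubated 5 h at 37 C/5% CO2, then pin-dosed with compounds in DMSO. Nonlytic luminescence from viable cells was read at each time point.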

[5] = A CellTox Green Cytotoxicity Assay to monitor cytotoxicity in HepG2 cells - 8 hour (AID 1224890); note: nearly all actives have a fitted effect of over 45% in size
Procedure, shortened: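 HepG2 cells were seeded together with the CellTox Green dye at 600 cells/well, left 5 h at 37 C/5% CO2, then given compounds in DMSO. Fluorescence from dye bound to dead-cell DNA was read repeatedly over 40 h of treatment at 37 C.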

[6] = qHTS assay to identify small molecule antagonists of the estrogen receptor alpha (ER-alpha) signaling pathway using the BG1 cell line in the presence of 0.1 nM 17-beta-estradiol - cell viability counter screen (AID 1259241); note: nearly all actives have a fitted effect of over 40% in size
Procedure, shortened: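 CellTiter-Fluor read (30 min, 37C) on ER-alpha/ERE-luc VM7Luc4E2 cells; 22 hr compound treatment; agonist 0.1 nM E2 final; same-well multiplex.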

[7] = qHTS assay to identify small molecule antagonists of the androgen receptor (AR) signaling pathway using the MDA cell line in the presence of 0.5 nM R1881 - cell viability counter screen (AID 1259242); note: nearly all actives have a fitted effect of over 45% in size
Procedure, shortened: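 MDA-kb2 cells (human breast carcinoma, stably carrying MMTV-luciferase reporter) were exposed to compounds with 0.5 nM R1881 (final) for 16 hr at 37C, 0% CO2; viability then read as live-cell protease fluorescence (CellTiter-Fluor, 30 min) in the same wells.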

[8] = qHTS assay to identify small molecule HDAC inhibitors (AID 1259364); note: top concentration of the series differs between compounds; nearly all actives have a fitted effect of over 45% in size
Procedure, shortened: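 Wild-type HCT-116 cells were plated overnight, exposed to compounds for 2 h at 37 °C, then given HDAC-Glo class I/II luminogenic reagent for 30 min at room temperature before luminescence was read.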

[9] = target: Estrogen receptor (Homo sapiens) (UniProt P03372); assay: qHTS assay to identify small molecule antagonists of the estrogen receptor alpha (ER-alpha) signaling pathway using the BG1 cell line in the presence of 0.1 nM 17-beta-estradiol (AID 1259244); note: nearly all actives have a fitted effect of over 50% in size
Procedure, shortened: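 VM7Luc4E2 cells (endogenous full-length ER-alpha, stable 4xERE-luciferase) were grown 5 days in phenol red-free medium with charcoal-stripped FBS, then exposed 22 h at 37C to compounds plus 0.1 nM (final) 17beta-estradiol; ONE-Glo luminescence read-out.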

[10] = qHTS assay to identify small molecule phospholipidosis (PLD) inducers (AID 1259344; active = well fitted curve in the direction sought with a large enough effect; an effect the other way counts as inactive or inconclusive)
Procedure, shortened: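 HepG2 cells, 900/well, treated with compound plus LipidTOX Red for 24 h at 37 C; amiodarone positive and DMSO negative controls. Fixed with paraformaldehyde/Hoechst, then high-content imaging scored LipidTOX pit count and integrated intensity per well and per cell.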
% is set by controls: 0 for no effect and ±100 for the full control effect.

Sequence of Estrogen receptor (Homo sapiens) (P03372 whole entry, looked up): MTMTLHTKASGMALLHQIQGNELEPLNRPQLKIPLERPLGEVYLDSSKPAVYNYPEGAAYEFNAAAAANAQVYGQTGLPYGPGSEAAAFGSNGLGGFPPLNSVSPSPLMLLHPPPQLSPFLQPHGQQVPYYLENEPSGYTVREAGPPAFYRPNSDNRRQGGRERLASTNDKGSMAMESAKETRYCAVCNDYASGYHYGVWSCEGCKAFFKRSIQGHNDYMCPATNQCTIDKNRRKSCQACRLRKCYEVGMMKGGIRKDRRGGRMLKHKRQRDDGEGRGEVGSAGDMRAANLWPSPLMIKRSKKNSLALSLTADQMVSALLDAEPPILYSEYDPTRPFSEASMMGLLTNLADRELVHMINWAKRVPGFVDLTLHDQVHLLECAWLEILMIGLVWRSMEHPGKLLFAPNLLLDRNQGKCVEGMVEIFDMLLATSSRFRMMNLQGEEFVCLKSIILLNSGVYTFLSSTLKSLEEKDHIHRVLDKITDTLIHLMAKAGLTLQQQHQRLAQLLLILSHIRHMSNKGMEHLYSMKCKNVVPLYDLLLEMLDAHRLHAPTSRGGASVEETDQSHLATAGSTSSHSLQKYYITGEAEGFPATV

SCCSCCS
inactive: Potency [1] | Potency [2] | Potency [3] | Potency [4] | Potency [5] | Potency [6] | Potency [7] | Potency [8]

O=C(O)CCNC(=O)c1ccccc1
inactive: Potency [1] | Potency [2] | Potency [4] | Potency [5] | Potency [6] | Potency [7] | Potency [9] | outcome [10] | Potency [8]

CC(C)=CC(C)(C)C
inactive: Potency [1] | Potency [2] | Potency [3] | Potency [4] | Potency [5] | Potency [6] | Potency [7] | Potency [8]

NS(=O)(=O)c1ccccc1OC(F)(F)F
inactive: Potency [1] | Potency [2] | Potency [3] | Potency [4] | Potency [5] | Potency [6] | Potency [7] | Potency [8]

O=CO
inactive: activity change, negative = cytotoxicity [1] 1.22% [at 6.97 µM] | activity change, negative = cytotoxicity [2] 8.18% [at 6.97 µM] | activity change, negative = cytotoxicity [4] -14.6% [at 6.97 µM] | cytotoxicity increase [5] -4.28% [at 6.97 µM] | activity change, negative = cytotoxicity [6] -0.2% [at 8.39 µM] | viability change, negative = cytotoxic [7] 2.31% [at 8.39 µM] | activity change, negative = inhibition [8] -0.333% [at 8.39 µM]

CCCCC(=O)N(C)C
inactive: Potency [1] | Potency [3] | Potency [4] | Potency [5] | Potency [6] | Potency [7] | Potency [9] | Potency [8]

O=C(CN1CCN(Cc2ccc3c(c2)OCO3)CC1)N1c2ccccc2Sc2ccccc21
inactive: Potency [1] | Potency [3] | Potency [4] | Potency [5] | Potency [6] | Potency [7] | outcome [10] | Potency [8]

COc1ccc(/C=N/NC(=O)c2ccncc2)cc1OC
inactive: Potency [2] | Potency [3] | Potency [4] | Potency [5] | Potency [6] | Potency [7] | Potency [9] | outcome [10] | Potency [8]

CCOC(=O)CC#N
inactive: Potency [1] | Potency [3] | Potency [4] | Potency [5] | Potency [6] | Potency [7] | Potency [9] | Potency [8]

CCCCC(CC)C(=O)OC(C)C (centres undefined)
inactive: Potency [1] | Potency [3] | Potency [4] | Potency [5] | Potency [6] | Potency [7] | Potency [8]

CCCO
inactive: Potency [1] | Potency [3] | Potency [4] | Potency [5] | Potency [6] | Potency [7] | Potency [9] | Potency [8]

CC(C)CCC(=O)CCC(C)C
inactive: Potency [1] | Potency [3] | Potency [4] | Potency [5] | Potency [6] | Potency [7] | Potency [9] | Potency [8]

CC(C)(c1ccc(Oc2ccc3c(c2)C(=O)OC3=O)cc1)c1ccc(Oc2ccc3c(c2)C(=O)OC3=O)cc1
inactive: Potency [1] | Potency [3] | Potency [4] | Potency [5] | Potency [6] | Potency [7] | Potency [9] | Potency [8]

CC(C)(C)NCCO
inactive: Potency [1] | Potency [3] | Potency [4] | Potency [5] | Potency [6] | Potency [7] | Potency [9] | Potency [8]

Cc1ccc2c(c1)c1c3n2CCNC3CCC1 (centres undefined)
inactive: Potency [1] | Potency [3] | Potency [4] | Potency [5] | Potency [6] | Potency [7] | Potency [8]

CO[Si](CCCCl)(OC)OC
inactive: Potency [1] | Potency [3] | Potency [4] | Potency [5] | Potency [6] | Potency [7] | Potency [9] | Potency [8]

O=C1NC2NC(=O)NC2N1 (centres undefined)
inactive: Potency [1] | Potency [3] | Potency [4] | Potency [5] | Potency [6] | Potency [7] | Potency [8]

N#CCCOCCOCCC#N
inactive: Potency [1] | Potency [3] | Potency [4] | Potency [5] | Potency [6] | Potency [7] | Potency [9] | Potency [8]

CCC(CO)CO
inactive: Potency [1] | Potency [3] | Potency [4] | Potency [5] | Potency [6] | Potency [7] | Potency [9] | Potency [8]

COc1ccc(OC)c(NC(=O)CC(C)=O)c1
inactive: Potency [1] | Potency [3] | Potency [4] | Potency [5] | Potency [6] | Potency [7] | Potency [8]

CCOC(=O)C(=O)c1csc(NC=O)n1
inactive: Potency [1] | Potency [3] | Potency [4] | Potency [5] | Potency [6] | Potency [7] | Potency [9] | Potency [8]

CC(=O)OC[C@H]1O[C@@H](OC(C)=O)[C@H](OC(C)=O)[C@@H]1OC(C)=O
inactive: Potency [1] | Potency [3] | Potency [4] | Potency [5] | Potency [6] | Potency [7] | Potency [9] | Potency [8]

CC(=O)Nc1ncc([N+](=O)[O-])s1
inactive: Potency [2] | Potency [3] | Potency [4] | Potency [5] | Potency [6] | Potency [7] | Potency [9] | outcome [10] | Potency [8]

O=P(O)(O)OCC(O)CO (centres undefined)
inactive: Potency [2] | Potency [3] | Potency [4] | Potency [5] | Potency [6] | Potency [7] | Potency [9] | outcome [10] | Potency [8]

CC(C)CCCCCCOC(=O)C1CCCCC1C(=O)OCCCCCCC(C)C (centres undefined)
inactive: Potency [1] | Potency [3] | Potency [4] | Potency [5] | Potency [6] | Potency [7] | Potency [9] | Potency [8]
